Screen size: about 13,000 compounds; about 3,200 (25%) showed an effect of 50% or more. This is one part of the list.
Test system: P. falciparum stage V gametocytes
Design: BacTiter-Glo ATP luminescence viability of purified stage V gametocytes in 384-well plates, per cent inhibition versus DMSO
Details: 48 h, 5 µM; inhibitor

Row | SMILES | % Inhibition
1 | CS(=O)(=O)CCOCc1ccc(-c2ccc3ncnc(Nc4ccc(OCc5cccc(F)c5)c(Cl)c4)c3c2)o1 [TCMDC-138529] | -28.77%
2 | CCCCc1cc(NC2CCN(C)CC2)nc(Nc2ccccc2)n1 [TCMDC-133994] | 6.593%
3 | CCN(CC)/C(=N/C(=N)Nc1ccc(Cl)c(Cl)c1)NCCCCCCN/C(=N\C(=N)Nc1ccc(Cl)c(Cl)c1)N(CC)CC [TCMDC-131808] | 116.2%
4 | Oc1ccccc1CNCC12CC3CC(CC(C3)C1)C2 [TCMDC-125554] | -22.39%
5 | Cc1[nH]c(C)c(-c2ccc(-c3ccccc3F)nc2)c(=O)c1Cl [TCMDC-135927] | 68.96%
6 | N=C1c2ccccc2CN1CC(=O)c1ccc(Cl)c(Cl)c1 [TCMDC-123783] | -26.95%
7 | Cc1ccc(NC(=O)c2cccc(CN3CCCN(Cc4cccc(O)c4)CC3)c2)cc1F [TCMDC-135959] | -11.31%
8 | CCNC(=O)NC1CCN(Cc2c(-c3cccs3)nc3ccccc3c2C(=O)N[C@@H](C)C2CCCCC2)CC1 [TCMDC-141704] | 101.3%
9 | CCc1cn(CCOC)c2ccc(C(=O)N[C@@H](Cc3ccccc3)[C@H](O)CNC(C)(C)CCCC(C)C)cc12 [TCMDC-135259] | 69.62%
10 | CCOC(=O)C(C(C)=O)C(c1ccccc1)C(C(C)=O)C(=O)OCC (stereo not drawn) [TCMDC-125515] | 28.08%
11 | CC(=O)N(C)c1cccc(CNc2cc(C)nc(Nc3ccc(C)cc3)n2)c1 [TCMDC-134005] | 7.958%
12 | CN(C)CCNCc1nc(-c2ccc3c(Nc4ccc(Cl)cc4F)ccnc3c2)cs1 [TCMDC-138455] | 16.78%
13 | O=S(=O)(NCCN1CCCC1)c1cccc(-c2ccc(CNCc3ccc(F)cc3)cc2)c1 [TCMDC-132289] | 105.2%
14 | CC[C@@]1(O)C(=O)OCc2c1cc1n(c2=O)Cc2c-1nc1cc3c(cc1c2CN1CCN(C)CC1)OCCO3 [TCMDC-131875] | -10.57%
15 | CC(=O)Nc1cccc(C(=O)Nc2cccc(-c3ccc(-c4nc5cc(C(F)(F)F)ccc5[nH]4)s3)c2)c1 [TCMDC-132138] | 13.04%
16 | COc1ccc(C2N=C(N)N=C(N)N2OCc2ccccc2)cc1OC (stereo not drawn) [TCMDC-131345] | 5.736%
17 | CC(C)c1ccc(O)cc1Nc1ccnc2ccc(C(F)(F)F)cc12 [TCMDC-138278] | -32.37%
18 | CC(C)C(=O)NC(c1ccc(Cl)cc1)c1ccc2cccnc2c1O (stereo not drawn) [TCMDC-124343] | 44.71%
19 | COc1ccc(NC(=O)Nc2ccc(-c3ccc(-c4nc5ccccc5[nH]4)cc3)cc2)cc1 [TCMDC-133248] | -24.62%
20 | CC1(C)N=C(N)N=C(N)N1OCCCOc1ccc(N)cc1 [TCMDC-131698] | -10.87%
21 | O=C(Cn1c(CCc2cccc(F)c2F)cc(=O)c2cccnc21)N(CCCn1ccnc1)Cc1ccc(-c2ccc(C(F)(F)F)cc2)cc1 [TCMDC-141469] | 1.607%

Row | SMILES | % Inhibition
22 | Nc1nc(N)c2c(ccc3c2ccn3Cc2ccccn2)n1 [TCMDC-137980] | 111.5%
23 | COc1ccc2nccc([C@@H](O)CN3CCC(NCc4ccc5sc(=O)[nH]c5c4)CC3)c2c1 [TCMDC-141199] | 32.68%
24 | CC(C)c1ccc(NC(=O)N2CCc3ccc(OCCN(C(C)C)C(C)C)cc32)c(Br)c1 [TCMDC-140252] | 63.96%
25 | COc1ccc2ncc(F)c(CCN3CC4CCCC4(CNCc4ccc5c(n4)NC(=O)CS5)C3)c2n1 (stereo not drawn) [TCMDC-136065] | 28.02%
26 | CCOc1cc(C(=O)NCCN2CCCCC2)ccc1-c1nc2ccc(Cl)cc2[nH]1 [TCMDC-140913] | 5.667%
27 | COc1ccc(-c2cc(-c3nc4ccc(CN)cc4[nH]3)c(=O)n(C)c2)cc1OC [TCMDC-135048] | 18.44%
28 | O=C(NCc1cccc2ccccc12)c1ccc(CNC2CCN(Cc3ccccc3)CC2)cc1 [TCMDC-140789] | -3.964%
29 | CC(C)(C)c1cc(C(=O)Nc2cccnc2)cc(C(=O)Nc2cccnc2)c1 [TCMDC-125788] | -16.11%
30 | Cc1cccc2c3c([nH]c12)C1(CCN(CCc2ccccc2)CC1)NC(C(=O)NCc1ccccc1)C3 (stereo not drawn) [TCMDC-141245] | -39.36%
31 | O=C(Nc1ccccc1)Nc1cccc(-c2ccc(-c3nc4ccc(C(F)(F)F)cc4[nH]3)cc2)c1 [TCMDC-133151] | -20.54%
32 | C=CCn1c(Sc2ccc(C#N)c([N+](=O)[O-])c2)nnc1-c1ccc(OC)cc1 [TCMDC-135605] | 28.83%
33 | O=C(Nc1cccc(-c2ccc(-c3nc4cc(C(F)(F)F)ccc4[nH]3)s2)c1)c1c[nH]cn1 [TCMDC-136934] | 63.59%
34 | CCC(C)NS(=O)(=O)c1ccc2nc(Nc3ccc(C)cc3)n(C3CCCCC3C)c2c1 (stereo not drawn) [TCMDC-136231] | -48.39%
35 | Cc1cccc2nc(-c3ccc(-c4ccc(NC(=O)NCc5ccccc5)cc4)s3)[nH]c12 [TCMDC-133156] | 6.679%
36 | COc1ccc(CCNC(=O)c2cc3c(=O)n4cccc(C)c4nc3n(C)c2=N)cc1 [TCMDC-125129] | 30.65%
37 | O=S(=O)(NCCN1CCCC1)c1ccc(-c2ccc(CNCc3ccccc3)cc2)cc1 [TCMDC-132228] | 101.6%
38 | CC(C)(CNCc1ccc(F)c(F)c1)c1nc(-c2ccc(Cl)c(O)c2)c(-c2ccnc(N)n2)[nH]1 [TCMDC-141163] | -6.922%
39 | CN(C)Cc1ccc2cc(NC(=O)c3ccc(-c4ccc(Cl)cc4)cc3)ccc2n1 [TCMDC-134644] | 5.45%
40 | N=C(NCCCCC1CCCCC1)c1cccc(C(=N)NCCCCC2CCCCC2)n1 [TCMDC-137452] | 115.6%
41 | NC1CCN(Cc2cccc(-c3ccc(-c4nc5ccccc5[nH]4)cc3)c2)C1 (stereo not drawn) [TCMDC-133846] | 28.29%
42 | OC(CN1CCN(C2CCCCC2)CC1)Cn1c2ccccc2c2cc(Br)ccc21 (stereo not drawn) [TCMDC-124167] | -21.87%
